# Shown are actives, neighbours in structure and some others; about 9.2% of the full set was active somewhere.
# ELG1 repair inh = qHTS screen for small molecules that inhibit ELG1-dependent DNA repair in human embryonic kidney (HEK293T) cells expressing luciferase-tagged ELG1; Potency, µM (titrated, usually from 46.1 µM), inactives show at the top dose activity change, negative = inhibition, usual class: inhibitors; HEK293T ELG1-luciferase reporter, luminescence, 16 h; DNA damage induced by 5-fluorouridine; 330,000 compounds, 2.3% hits; AID 504467, 2011; further: on the % scale 0 is the no-effect control and ±100 the full control effect; nearly all actives have a fitted effect of over 55% in size
#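 In this reporter screen, reduction of luminescence relative to DMSO vehicle indicated activity. Compounds and 5-fluorouridine were added together to 2,000 cells per well, incubated for 16 hr at 37 °C, then developed with ONE-Glo.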
# NPC1 prom act = qHTS Assay for NPC1 Promoter Activators; Huh7 NPC1 promoter luciferase reporter, 24 h; 320,000 compounds, 2.4% hits; Potency, µM (highest dose often 9.22 µM), for inactives: at the highest dose activation, hits mostly activators; further: % of control where 0% means no effect; nearly all actives have a fitted effect of over 60% in size
#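 Luminescence read-out of NPC1 promoter-driven luciferase in stably transfected Huh7 cells; compounds delivered in DMSO and left 24 h at 37C, 5% CO2, qHTS titration format.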
# SMN2 splice up = qHTS Assay for Enhancers of SMN2 Splice Variant Expression | HEK293 SMN2-luciferase splicing reporter, luminescence, 30-36 h | Potency, µM (titrated, usually from 46.1 µM), without a hit: at the highest dose activity change, positive = activation, usual class: activators | 210,000 compounds, 2.8% hits | AID 1458, 2008; further: % of control where 0% means no effect; nearly all actives have a fitted effect of over 55% in size
#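 HEK293 cells carry an SMN2 […]–luciferase reporter in which exon 7 inclusion puts luciferase in frame. Cells were plated 10-12 h before compound addition, then incubated 30-36 h at 37C. ONE-Glo luminescence was read; sodium butyrate at 4.5 mM final served as control.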
# ELG1 genotox = qHTS screen for small molecules that induce genotoxicity in human embryonic kidney (HEK293T) cells expressing luciferase-tagged ELG1 | HEK293T ELG1-luciferase reporter, luminescence, 16 h | Potency, µM (doses to about 46 µM), for the others: at the top dose activity change, positive = activation, usual class: activators | 330,000 compounds, 1.3% hits | AID 504466, 2011; further: % of control where 0% means no effect; nearly all actives have a fitted effect of over 60% in size
#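 Genotoxicity was scored as increased ELG1-luciferase reporter signal, measured by ONE-Glo luminescence (30 min, room temperature). Compound or vehicle exposure of the HEK293T reporter cells lasted 16 hr at 37°C.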
# FLuc modulator = qHTS profiling assay for firefly luciferase inhibitor/activator using purifed enzyme and Km concentrations of substrates (counterscreen for miR-21 project) | purified FLuc, Km substrates, luminescence inhibition | Potency, µM (titrated, usually from 57.5 µM), for the others: at the top dose activity change, negative = inhibition, usual class: inhibitors | Luciferin 4-monooxygenase (Photinus pyralis), P08659 | 360,000 compounds, 6.9% hits;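 further: plate controls were vehicle for no effect and reference inhibitor for full effect; nearly all actives have a fitted effect of over 55% in size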
# Target sequence (P08659 whole entry, looked up): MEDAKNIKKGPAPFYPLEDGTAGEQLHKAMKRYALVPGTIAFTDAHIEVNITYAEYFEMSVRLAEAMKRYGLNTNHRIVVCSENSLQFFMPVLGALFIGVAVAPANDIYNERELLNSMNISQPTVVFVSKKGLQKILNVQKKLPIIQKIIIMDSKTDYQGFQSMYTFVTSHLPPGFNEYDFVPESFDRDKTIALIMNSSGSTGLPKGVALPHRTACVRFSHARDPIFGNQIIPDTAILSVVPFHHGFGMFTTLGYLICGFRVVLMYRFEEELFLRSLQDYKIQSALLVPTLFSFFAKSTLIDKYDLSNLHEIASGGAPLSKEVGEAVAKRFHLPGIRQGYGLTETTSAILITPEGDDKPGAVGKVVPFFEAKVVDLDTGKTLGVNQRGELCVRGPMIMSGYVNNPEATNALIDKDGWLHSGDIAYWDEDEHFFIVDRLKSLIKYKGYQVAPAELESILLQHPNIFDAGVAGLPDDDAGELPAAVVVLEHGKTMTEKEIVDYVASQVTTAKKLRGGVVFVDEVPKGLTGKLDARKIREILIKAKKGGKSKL
#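 Purified P. pyralis luciferase, 10 nM final, with Km-level 10 uM D-luciferin and 10 uM ATP in 50 mM Tris acetate pH 7.5, 10 mM Mg acetate, 0.01% Tween-20, 0.05% BSA; 6-point qHTS titration about 60 µM downward; luminescence read.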
# Rab9 prom act = qHTS Assay for Rab9 Promoter Activators; Potency, µM (series often up to 9.22 µM), for the others: at the highest dose activation, negative = inhibition, actives largely listed as activators; Huh7 Rab9 promoter-luciferase reporter, luminescence, 24 h; 320,000 compounds, 2.8% hits; further: % of control where 0% means no effect; nearly all actives have a fitted effect of over 60% in size
#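 Cells were plated at 1500 per well in reduced-serum medium with 10% FBS and left 2 h. Compound in DMSO was then added for 24 h at 37 °C. Reporter signal was read by luminescence after 10 min with luciferase detection reagent.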
# Starred values were filed as active, the others as inactive; ? = inconclusive; . = not tested or not shown; [ ] = another dose, or the depositor's remark. The call rests on the fitted dose curve; in most records, active means well fitted curve in the direction sought with a large enough effect; inconclusive means small, poorly fitted or top-dose-only effect, or another doubt; inactive means no such curve, though single readings can be large; an effect the other way counts as inactive or inconclusive. Potency means the concentration at half of the fitted maximal effect.
SMILES,ELG1 repair inh,NPC1 prom act,SMN2 splice up,ELG1 genotox,FLuc modulator,Rab9 prom act
COc1ccc(S(=O)(=O)N2CCN(c3ccccc3)CC2)cc1-c1noc(C)n1,.,.,.,.,-4%,.
Cc1cc(O)c(-c2cc(C(=O)Nc3cccnc3)[nH]n2)cc1C,?,0.25µM*,.,3.7µM*,1.9µM*,1µM*
CC(C)N=c1scc(-c2ccco2)n1/N=C/c1ccc(O)c(O)c1,?,3%,?,?,9.5µM*,-19%
O=C(NNC(=O)c1cccs1)c1ccc2ccccc2c1,?,18%,10%,?,-18%,?
COc1ccc(-c2csc(Nc3ncccc3C)n2)cc1OC,?,?,?,14%,-3%[2.3 µM],?
Cc1ccc(N(CC(C)C)S(=O)(=O)c2nnc(NC(=O)c3cccs3)s2)cc1,.,.,.,.,-19%,.
COc1ccc(OC)c(Nc2ncnc3c2cnn3-c2ccc(C)cc2)c1,.,.,.,.,-15%,.
COc1cnc(-c2ccccn2)nc1Sc1ccccc1,?,-12%,-109%,-12%,?,3%
CCC(=O)c1cn(CC(=O)Nc2cccc(OC)c2)c2ccccc12,-15%,1%,.,3%,-2%,7%
COc1ccc2oc(C(=O)Nc3nc4ccc(S(C)(=O)=O)cc4s3)c(C)c2c1,11%,1%,.,-8%,?,-2%
COc1ccc(N2C(=O)c3ccccc3NC2c2ccccc2O)cc1 (stereo unspecified),?,1.4µM*,.,?,-19%,1.3µM*
Cc1[nH]nc(Nc2ccccc2)c1[N+](=O)[O-],?,18%,-8%,4%,?,13%
Fc1cccc(-c2cc3nc4c(c(N5CCC6(CC5)OCCO6)n3n2)CCCC4)c1,?,-1%,11%,?,15µM*,0%
CC(O)C(=O)N/N=C/c1cccc2ccccc12 (stereo unspecified),?,-3%,43%,-1%,-15%,-2%
CC1CCN(C(=O)c2ccc(NS(=O)(=O)c3ccccc3)cc2)CC1,17%,2%,.,3%,2%,19%
COc1ccccc1CNC(=O)COc1ccc(C)cc1,6%,3.2µM*,.,-2%,2%,2%
COc1ccc(C(=O)Nc2ccc3nc(SCc4ccc(C)cc4)sc3c2)cc1,.,.,.,.,-1%,.
COc1ccc(Nc2nc(N)c([N+](=O)[O-])c(NCCO)n2)cc1,0%,17%,.,8%,?,1%
CCCOc1ccc(N2C(=O)CC(N(CCOC34CC5CC(CC(C5)C3)C4)C(C)=O)C2=O)cc1 (stereo unspecified),?,-9%,-47%,-13%,-16%,1%
CC(=O)NCCc1ccc(S(=O)(=O)Nc2ccc(NC(=O)c3ccc(F)cc3)cc2)cc1,-13%,-4%,.,16%,?,-1%
CN(C)S(=O)(=O)c1cccc(NC(=O)c2cc3ccccc3o2)c1,?,30%,3%,6%,8.5µM*,?
CCCCCN=Cc1c(C)[nH]n(-c2nc3ccccc3s2)c1=O,?,?,11%,2.9µM*,4.8µM*,?
O=C(CCC(=O)c1cccs1)OCC(=O)c1ccccc1,3%,.,.,-2%,.,.
CCS(=O)(=O)c1ccc2oc(Nc3ccccc3C)nc2c1,?,3.5µM*,?,?,13µM*,3.5µM*
Cc1nn(-c2ccccc2)c(Cl)c1/C=N/NC(=O)c1ccn[nH]1,?,0.22µM*,.,8.2µM*,0.76µM*,1.1µM*
SMILES,ELG1 repair inh,NPC1 prom act,SMN2 splice up,ELG1 genotox,FLuc modulator,Rab9 prom act
COc1ccc(OC)c(NC(=O)c2cc3c(=O)oc4ccccc4c3s2)c1,.,.,6%,.,2%,.
COc1cccc(N2CCN(C(=O)c3ccc(CS(=O)Cc4ccc(C)cc4)o3)CC2)c1 (stereo unspecified),15µM*,-1%,.,-9%,0%,-3%
CCOc1ccccc1Nc1ccnc2cc(Cl)ccc12,-10%,-1%,.,-7%,2%,-4%
COc1ccc(/C(C)=N/N2C(=O)c3ccccc3NC2c2ccc(O)c(OC)c2)cc1 (stereo unspecified),?,16%,.,?,13µM*,?
Cc1nc(NC(=O)c2ccccc2)nc2cc3c(cc12)OCO3,?,?,?,?,17µM*,?
COc1ccc2c(c1)C(=O)[C@@H](OC(=O)Nc1cc(OC)c(OC)c(OC)c1)[C@H](c1ccc(OC)c(Br)c1)O2,.,.,-30%,.,.,.
COc1ccc2ccccc2c1/C=C\C(=O)c1ccccc1,.,.,-19%[9.22 µM],.,.,.
O=C(NC1CCCCC1)c1cc2ccccc2cc1O,22%,?,.,4%,17µM*,22%
CCN(CC)c1nc(-c2ccc(C(C)(C)C)cc2)nc2ccccc12,.,.,?,.,5.4µM*,.
O=[N+]([O-])c1cccc2c(N3CCCC3)ccnc12,?,-13%,-71%,-12%,?,-28%
COc1ccccc1N1CCN(/N=C/c2ccc(Cl)c([N+](=O)[O-])c2)CC1,?,28%,.,?,15µM*,24%
O=C(COc1ccccc1)N/N=C/c1ccc2c(c1)OCO2,-8%,4%,3%,12%,?,0%
O=C(c1csnn1)N1CCC2(CCN(Cc3ccccc3)CC2)CC1,.,.,2%,.,.,.
COc1ccc(/C=N\NC(=O)c2sccc2C)cc1Cn1nc(C)cc1C,?,-5%,.,9.2µM*,3%,-1%
Cc1cccc(NCc2ccc(N(C)C)cc2)n1,?,?,.,18µM*,11µM*,?
Cc1c(C(=O)OCCOc2ccccc2)[nH]c2c1C(=O)CC(c1ccccc1)C2 (stereo unspecified),.,.,-19%,.,4%,.
COc1ccccc1NC(=O)CSc1nc2c(oc3ccccc32)c(=O)n1-c1ccc(C)cc1,.,.,-8%,.,-9%,.

# Screening results as filed in PubChem BioAssay.
